In PubChem BioAssay one finds composite z-score, composite Z-score and z-score data, which are given here for six molecules.

Activity calls are given as the source filed them.

The target of one assay is Albumin (Bos taurus) (UniProt P02769). The experiment in a line: compounds binding labelled BSA control protein – biochemical, small-molecule microarray, Alexa647 label, 635/667 nm fluorescence, artefact control for SMM control protein annotation, profiling panel (AID 1118).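 Note: score merges 667 nm emission intensity and signal-to-noise per printed compound spot.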 The settings on record: BSA-A647 binding, fluorescence 635 nm, higher = more signal.
Chain of Albumin (Bos taurus) (P02769 whole entry, looked up): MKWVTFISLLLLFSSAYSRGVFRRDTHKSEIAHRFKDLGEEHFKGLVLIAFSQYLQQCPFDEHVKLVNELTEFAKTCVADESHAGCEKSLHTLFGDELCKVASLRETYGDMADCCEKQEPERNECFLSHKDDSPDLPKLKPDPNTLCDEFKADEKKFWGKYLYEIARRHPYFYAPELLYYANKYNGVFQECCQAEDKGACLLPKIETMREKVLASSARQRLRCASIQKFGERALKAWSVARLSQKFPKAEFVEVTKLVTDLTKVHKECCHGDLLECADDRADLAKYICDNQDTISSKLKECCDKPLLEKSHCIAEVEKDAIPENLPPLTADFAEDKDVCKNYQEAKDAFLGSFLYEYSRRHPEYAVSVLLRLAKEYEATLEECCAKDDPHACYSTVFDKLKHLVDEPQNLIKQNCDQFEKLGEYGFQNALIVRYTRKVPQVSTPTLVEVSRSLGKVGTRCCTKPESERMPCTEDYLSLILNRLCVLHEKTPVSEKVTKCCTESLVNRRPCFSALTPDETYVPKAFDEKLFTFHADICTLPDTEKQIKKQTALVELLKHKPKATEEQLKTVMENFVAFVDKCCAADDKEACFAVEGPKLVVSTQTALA
Assay [1] can be described thus: probe aXIP binding to arrayed compounds – biochemical, NeuroSMM set, 635/667 nm fluorescence, primary screen (AID 1119).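 Note: probe is the protein aXip251-270 applied at 1 µg/mL to compound-printed slides; binding of probe to printed compounds measured as 667 nm fluorescence plus signal to noise.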 The conditions noted are these: small-molecule microarray, higher = more signal, called active from +8 up or from −8 down.
Assay [2] can be described thus: probe aNOTCH3 binding on compound microarray – biochemical, small-molecule microarray, 635/667 nm fluorescence, primary screen (AID 1120).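 Note: probe is a biotin-tagged antibody raised against NOTCH3 rather than NOTCH3 protein; score merges spot fluorescence near 667 nm with spot signal to noise.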 The settings on record: higher = more signal.
The nature of assay [3]: probe aNOTCH2 binding on compound microarray – biochemical, small-molecule microarray, 635/667 nm fluorescence, primary screen (AID 1121).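 Note: score merges feature fluorescence read at 667 nm with its signal to noise.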 The conditions noted are these: higher = more signal.
Assay [4] addresses Carbonic anhydrase 2 (Homo sapiens) (UniProt P00918). The experiment in a line: compounds binding carbonic anhydrase 2 – biochemical, small-molecule microarray, Alexa647-labelled CAII, profiling panel (AID 1122). The settings on record: CAII-A647 binding fluorescence, higher = more signal.
Assay [5] can be described thus: COS7 lysate on small-molecule microarray, probe aHis, 635 nm (AID 1123).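 Note: z-score combines 667nm fluorescence intensity with signal-to-noise per printed compound spot.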 The settings on record: COS7 cell lysate, fluorescence, higher = more signal.
The nature of assay [6]: probe aLAP1 signal on lysate-treated microarray – cell lysate, small-molecule microarray, COS7 lysate, primary screen (AID 1124).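 Note: lysate comes from COS7 cells expressing LAP1 and is applied at 0.3 µg/mL; score merges spot fluorescence near 667 nm with signal-to-noise over triplicate slides.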 The conditions noted are these: probe aLAP1, fluorescence, higher = more signal.
The test system of another assay is Sam68 (KHDRBS1). The experiment in a line: compounds binding KHDRBS1 protein – biochemical, small-molecule microarray, 635 nm fluorescence, primary screen (AID 1125).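 Note: score merges 667 nm channel intensity with signal to noise over triplicate slides.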 The conditions noted are these: higher = more signal.
Assay [7] has as its system Chordin-like protein 2 (CHRDL2). Kind of assay: compounds binding chordin-like 2 – biochemical, small-molecule microarray, 635 nm fluorescence, primary screen (AID 1126).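 Note: printed compound slides probed with Chrdl2 protein at 4 µg/mL for 1 h at 4 C; score merges 667 nm emission intensity with signal to noise over three replicate slides.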 The conditions noted are these: fluorescence 635 nm, higher = more signal.
Assay [8] deals with Concanavalin-A (Canavalia ensiformis) (UniProt P02866). The experiment in a line: compounds binding concanavalin A lectin – biochemical, small-molecule microarray, Alexa647 label, 635 nm, artefact control for SMM control protein annotation, primary screen (AID 1127).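 Note: z combines 667 nm emission intensity with signal-to-noise across three replicate slides.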 The settings on record: ConA-A647 binding fluorescence, higher = more signal.
Chain of Concanavalin-A (Canavalia ensiformis) (P02866 whole entry, looked up): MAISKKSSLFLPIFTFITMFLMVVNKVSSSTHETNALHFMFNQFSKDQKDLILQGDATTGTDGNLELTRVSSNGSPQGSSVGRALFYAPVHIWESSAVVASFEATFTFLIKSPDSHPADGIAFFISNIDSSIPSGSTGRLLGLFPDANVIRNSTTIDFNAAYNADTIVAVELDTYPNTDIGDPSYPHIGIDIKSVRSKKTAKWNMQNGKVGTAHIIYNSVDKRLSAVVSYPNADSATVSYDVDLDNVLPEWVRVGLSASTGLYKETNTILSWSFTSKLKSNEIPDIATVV
A short description of assay [9]: compounds binding Alexa647 anti-His antibody – biochemical, small-molecule microarray, 635 nm fluorescence, artefact control for SMM control protein annotation, primary screen (AID 1128).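 Note: score merges feature fluorescence with signal-to-noise for each printed compound spot.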 The settings on record: higher = more signal.
Assay [10] deals with Human papillomavirus type 1a E7 protein (residues 1-88). Kind of assay: HPV1a E7 small-molecule binders, primary screen, biochemical, small-molecule microarray, residues 1-88, 635 nm (AID 1129). The conditions noted are these: small-molecule microarray binding, fluorescence 635 nm; higher = more signal.
The target in assay [11] is Focal adhesion kinase 1 (Homo sapiens) (UniProt Q05397). The experiment in a line: PTK2 protein binding on printed compound slides – biochemical, small-molecule microarray, 635/667 nm fluorescence, BSA, DTT, primary screen (AID 1130).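 Note: composite of spot emission at 667 nm and signal to noise over triplicate slides.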 The settings on record: 635 nm fluorescence, higher = more signal.
Chain of Focal adhesion kinase 1 (Homo sapiens) (Q05397 whole entry, looked up): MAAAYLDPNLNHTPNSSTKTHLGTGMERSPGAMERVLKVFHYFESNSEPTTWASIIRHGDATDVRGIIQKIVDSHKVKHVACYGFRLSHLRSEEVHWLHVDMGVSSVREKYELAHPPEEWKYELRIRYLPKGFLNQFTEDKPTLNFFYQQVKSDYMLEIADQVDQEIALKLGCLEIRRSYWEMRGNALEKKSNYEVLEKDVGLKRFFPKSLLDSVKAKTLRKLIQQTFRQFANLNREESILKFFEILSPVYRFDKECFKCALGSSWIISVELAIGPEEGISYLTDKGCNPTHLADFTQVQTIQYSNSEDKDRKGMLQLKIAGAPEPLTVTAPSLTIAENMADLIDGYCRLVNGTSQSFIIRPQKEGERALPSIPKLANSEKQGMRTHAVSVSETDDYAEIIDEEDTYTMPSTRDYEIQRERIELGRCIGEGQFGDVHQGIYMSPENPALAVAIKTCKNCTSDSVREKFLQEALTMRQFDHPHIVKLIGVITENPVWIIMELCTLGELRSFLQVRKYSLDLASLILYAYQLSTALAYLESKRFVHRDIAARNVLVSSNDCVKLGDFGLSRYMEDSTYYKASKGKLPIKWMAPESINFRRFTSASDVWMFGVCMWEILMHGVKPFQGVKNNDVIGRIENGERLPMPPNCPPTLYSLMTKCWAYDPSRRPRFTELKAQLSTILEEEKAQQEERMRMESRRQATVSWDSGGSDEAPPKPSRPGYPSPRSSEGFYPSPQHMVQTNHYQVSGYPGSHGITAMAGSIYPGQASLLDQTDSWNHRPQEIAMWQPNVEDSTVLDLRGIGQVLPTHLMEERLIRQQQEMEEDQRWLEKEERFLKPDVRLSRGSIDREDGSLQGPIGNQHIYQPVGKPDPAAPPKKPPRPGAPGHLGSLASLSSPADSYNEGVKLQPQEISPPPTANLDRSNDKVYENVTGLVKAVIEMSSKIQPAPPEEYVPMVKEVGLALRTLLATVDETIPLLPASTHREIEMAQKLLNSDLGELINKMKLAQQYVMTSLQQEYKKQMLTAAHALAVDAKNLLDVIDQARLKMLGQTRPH
Assay [12] concerns Fibrinogen (Alexa647-labelled). Kind of assay: Alexa647-fibrinogen binding to printed small molecules – biochemical, small-molecule microarray, 635/667 nm fluorescence, artefact control for SMM control-protein annotation, profiling panel (AID 1131).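 Note: z-score merges 667 nm fluorescence with per-spot signal-to-noise over triplicate slides.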 The settings on record: fibrinogen-A647 binding fluorescence, higher = more signal.
Assay [13] deals with Follistatin (Homo sapiens) (UniProt P19883). Kind of assay: FST protein binding to printed compounds – biochemical, small-molecule microarray, 635/667 nm fluorescence, primary screen (AID 1132). The settings on record: 635 nm fluorescence, higher = more signal.
Chain of Follistatin (Homo sapiens) (P19883 whole entry, looked up): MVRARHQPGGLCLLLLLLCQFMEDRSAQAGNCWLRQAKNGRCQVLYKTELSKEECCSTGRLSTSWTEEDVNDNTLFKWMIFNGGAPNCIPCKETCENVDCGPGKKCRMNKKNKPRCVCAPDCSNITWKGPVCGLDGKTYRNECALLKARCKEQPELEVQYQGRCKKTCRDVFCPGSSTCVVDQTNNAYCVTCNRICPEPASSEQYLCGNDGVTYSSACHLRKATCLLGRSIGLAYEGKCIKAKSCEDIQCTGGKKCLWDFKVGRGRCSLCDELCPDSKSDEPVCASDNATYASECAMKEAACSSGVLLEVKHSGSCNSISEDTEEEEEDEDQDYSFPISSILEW
In assay [14] the target is Fibroblast growth factor 2 (Homo sapiens) (UniProt P09038). Kind of assay: basic fibroblast growth factor binding to printed compounds – biochemical, small-molecule microarray, 635/667 nm fluorescence, primary screen (AID 1133). The conditions noted are these: FGF2, fluorescence 635/667, higher = more signal.
Chain of Fibroblast growth factor 2 (Homo sapiens) (P09038 whole entry, looked up): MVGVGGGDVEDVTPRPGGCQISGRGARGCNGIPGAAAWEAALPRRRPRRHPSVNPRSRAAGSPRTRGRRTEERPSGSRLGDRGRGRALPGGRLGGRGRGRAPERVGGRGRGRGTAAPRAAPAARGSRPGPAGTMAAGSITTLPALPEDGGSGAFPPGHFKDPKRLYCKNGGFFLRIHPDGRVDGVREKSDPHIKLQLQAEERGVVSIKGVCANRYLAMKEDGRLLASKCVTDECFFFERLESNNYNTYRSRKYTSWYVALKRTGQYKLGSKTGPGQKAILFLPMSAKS
Assay [15] can be described thus: JC-1 mitochondrial potential readout, lung cancer cells – cell-based, A549, JC-1 fluorescence, basal, 24 h, 100 nL, profiling panel (AID 1138).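 Note: A549 lung adenocarcinoma cells under basal conditions with no added stimulus; test concentration not given here.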 The conditions noted are these: higher = more signal.
Another assay has as its system Lefty1. The experiment in a line: Lefty1 protein binding to printed compounds – biochemical, small-molecule microarray, 635/667 nm fluorescence, primary screen (AID 1139). The settings on record: fluorescence 635/667, higher = more signal.
Assay [16] concerns wheat germ agglutinin (Triticum aestivum), Alexa647-labelled. Kind of assay: Alexa647-WGA lectin binding to printed small molecules – biochemical, small-molecule microarray, 635/667 nm fluorescence, artefact control for SMM control-protein annotation, profiling panel (AID 1140).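 Note: score merges 667 nm feature emission with signal to noise over triplicate slides.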 The conditions noted are these: WGA-A647 binding, 635 nm fluorescence, higher = more signal.
Assay [17] has as its target Luciferin 4-monooxygenase (Photinus pyralis) (UniProt P08659). Kind of assay: inhibition of purified Photinus pyralis luciferase – biochemical, luminescence, purified enzyme, 2006 set, primary screen (AID 1141).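 Note: cell-free assay with purified firefly luciferase at 100 ng per well in PBS; test concentration not given here.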 The conditions noted are these: purified firefly luciferase, SteadyGlo luminescence, 30 min; higher = more signal, called active from +8 up or from −8 down.

Chain of Luciferin 4-monooxygenase (Photinus pyralis) (P08659 whole entry, looked up): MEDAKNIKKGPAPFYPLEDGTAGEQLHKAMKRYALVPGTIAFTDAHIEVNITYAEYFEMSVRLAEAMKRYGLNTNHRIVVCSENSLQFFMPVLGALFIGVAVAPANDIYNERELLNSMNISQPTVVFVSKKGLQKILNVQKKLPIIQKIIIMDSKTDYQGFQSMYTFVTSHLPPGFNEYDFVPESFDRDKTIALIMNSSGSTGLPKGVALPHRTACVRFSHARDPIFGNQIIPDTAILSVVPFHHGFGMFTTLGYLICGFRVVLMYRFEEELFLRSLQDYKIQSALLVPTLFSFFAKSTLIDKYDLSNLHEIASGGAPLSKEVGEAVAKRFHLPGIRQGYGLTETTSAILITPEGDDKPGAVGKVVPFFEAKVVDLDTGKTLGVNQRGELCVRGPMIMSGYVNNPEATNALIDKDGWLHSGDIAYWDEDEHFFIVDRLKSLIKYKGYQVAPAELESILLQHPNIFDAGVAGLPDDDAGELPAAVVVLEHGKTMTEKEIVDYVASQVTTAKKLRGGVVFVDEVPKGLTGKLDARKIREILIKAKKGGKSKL

Take `COc1ccc([Si](C)(C)[C@H]2[C@H](CC(=O)N3Cc4ccccc4C[C@H]3CO)O[C@@]3(C(=O)N(Cc4cccc(I)c4)c4ccccc43)[C@@H]2C)cc1`: the composite z-score with Albumin (Bos taurus) is -0.481; in assay [2], -0.0947; in assay [3], -0.125; in [4], 0.784; in [5], -0.0845; in assay [6], -0.361. Besides, the composite z-score in the assay on Sam68 (KHDRBS1) is 0.418; in assay [7], 1.54; in [8] it was 0.891; in assay [9], 1.67; in assay [10] it was 0.0688; in assay [11], -0.706. For the same molecule, the composite z-score was 0.321 in assay [12]; 1.57 in [13]; 2.13 in assay [14]; 1.64 with Lefty1; 0.539 in [16]. In addition, in [1], the composite Z-score was 0.58 (inactive). For the same molecule, the figures for the z-score in assay [15] and in assay [17] were -0.0488 and -0.63 (inactive), respectively.

With `C[N+](C)(C)CCCC[C@@H]1NC(=O)[C@@H]2C[C@H](C(=O)NCCCCCCNC(=O)CS)[C@H](c3cccc(OCCO)c3)N2C1=O`, the composite z-score in the assay with Albumin (Bos taurus) was -0.658; in assay [2] it was -0.0984; in [3] it was -0.174; in [4] it was 0.332; in assay [5], 1.04; in [6] it was 0.264. Further, the composite z-score is 0.129 in the assay on Sam68 (KHDRBS1); 0.393 in [7]; -0.258 in [8]; 1.89 in assay [9]; -0.208 in [10]; -0.379 in assay [11]. The composite z-score in assay [12] amounted to 0.552; in assay [13] it was 1.27; in assay [14] it was 1.2; in the assay on Lefty1, 1.29; in assay [16], 0.585. Further, the composite Z-score in assay [1] is 0.802 (inactive). For the same molecule, the z-score was 0.332 in [15] and -1.45 (inactive) in assay [17].

`C#C[C@H](O[Si](C#CCCCCCC)(C(C)C)C(C)C)c1ccccc1`: the composite z-score in the assay with Albumin (Bos taurus) is -0.22; in [2] it was -0.22; in assay [3], -0.155; in [4], 0.342; in assay [5] it was 0.43; in assay [6], -0.281. In addition, the composite z-score in the assay on Sam68 (KHDRBS1) is 0.524; in [7], -0.0786; in assay [8], -0.0042; in assay [9], 0.272; in assay [10] it was 0.203; in assay [11], -0.308. The composite z-score is -0.152 in [12]; 0.481 in assay [13]; -0.471 in assay [14]; 0.605 in the assay on Lefty1; -0.174 in assay [16]. For the same molecule, the composite Z-score in [1] is 0.364 (inactive). The z-score was -0.562 in [15] and 1.25 (inactive) in assay [17].

As to `O=C1O[C@H](c2ccccc2)[C@H](c2ccccc2)N2[C@H]1[C@@H](C(=O)N1CCCCCCC1)[C@]1(C(=O)Nc3ccc(C#CC4=CCCCC4)cc31)[C@H]2c1ccc(O)cc1`, the composite z-score with Albumin (Bos taurus) was 0.599; in [2] it was 2.37; in assay [3], 1.22; in assay [4] it was 1.1; in [5], 5.31; in [6] it was 1.2. In addition, the composite z-score with Sam68 (KHDRBS1) is 1.35; in [7] it was 1.71; in assay [8], 1.14; in assay [9], 3.04; in [10] it was 1.36; in [11] it was 5.6. Moreover, the composite z-score in assay [12] came to 0.535; in [13], 1.56; in assay [14] it was 1.22; with Lefty1, 1.82; in assay [16], 1.81. For the same molecule, the composite Z-score in assay [1] is 10.9 (active). Moreover, the results for the z-score in [15] and in [17] were -0.233 and 0.289 (inactive), respectively.

As for `CCCC[C@@H]1C[C@H]1[C@@H](NC(=O)c1ccccc1)c1ccccc1`, the composite z-score with Albumin (Bos taurus) was 0.0945; in assay [2] it was 0.667; in [3], 0.253; in [4], -0.0524; in assay [5], 0.506; in [6], -0.159. Further, the composite z-score with Sam68 (KHDRBS1) is 0.138; in [7] it was -0.608; in [8] it was -0.482; in assay [9], 1.47; in [10] it was -0.23; in assay [11], 0.202. The composite z-score is 0.244 in [12]; 0.671 in assay [13]; 0.085 in assay [14]; -0.235 in the assay on Lefty1; 0.136 in assay [16]. In assay [1], the composite Z-score is 0.103 (inactive). Also, the z-score is -1.03 in assay [15] and 1.19 (inactive) in [17].

For the molecule `C=CCNC(=O)[C@H]1[C@@H]2C(=O)O[C@@H](c3ccccc3)[C@@H](c3ccccc3)N2[C@@H](c2ccc(OCCO)cc2)[C@]12C(=O)N(C(=O)OCCOC)c1ccc(C#CC3(O)CCCCCC3)cc12`, the composite z-score in the assay with Albumin (Bos taurus) was -1.02; in [2], 0.373; in [3], 0.308; in assay [4] it was 0.615; in assay [5] it was 1.9; in assay [6], 1.5. Also, the composite z-score stood at 1.3 with Sam68 (KHDRBS1); 1.1 in assay [7]; 1.07 in assay [8]; 0.632 in assay [9]; 1.21 in assay [10]; 1.32 in [11]. Further, the composite z-score was determined as 0.888 in assay [12]; 1.36 in assay [13]; 1.58 in assay [14]; 1.47 with Lefty1; 0.777 in [16]. Further, the composite Z-score in assay [1] is -0.586 (inactive). Moreover, the z-score in assay [15] is 0.208; in assay [17], -1.86 (inactive).
